Records with an inconclusive call do not appear. Calls of active or inactive are those of the source. Calls follow the shape of the dose curve; as a rule, active = well fitted curve in the direction sought with a large enough effect in the repeat runs; inconclusive = weak or mixed curves; inactive = no such curve, though single readings can be large; an effect the other way counts as inactive or inconclusive.
Key:
[1] = qHTS RealTime-Glo MT Cell Viability Assay in HepG2 cells - 40 hour (AID 1224870); also: nearly all actives have a fitted effect of over 50% in size
How it was run: (§1)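 HepG2 cells (600/well) mixed with RealTime-Glo MT reagent, settled 5 h at 37 C/5% CO2 before compound addition. Nonlytic NanoLuc luminescence from viable-cell prosubstrate reduction read repeatedly during 40 h treatment at 37 C.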

[2] = A CellTox Green Cytotoxicity Assay to monitor cytotoxicity in HEK293 cells - 40 hour (AID 1224871); also: nearly all actives have a fitted effect of over 45% in size
How it was run: (§2)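 Nonlytic real-time cytotoxicity: HEK293 + CellTox Green reagent plated, 5 h preincubation, pintool compound addition (23 nL in DMSO), 37 C for 40 h, fluorescence measured at successive time points.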

[3] = qHTS RealTime-Glo MT Cell Viability Assay in HEK293 cells - 16 hour (AID 1224872); also: top concentration of the series differs between compounds; nearly all actives have a fitted effect of over 50% in size
How it was run: (§3)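 Nonlytic real-time viability readout: viable cells convert prosubstrate to NanoLuc substrate, giving luminescence proportional to live cell number. HEK293, 600 cells/well, compound added after 5 h, continuous culture at 37 C.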

[4] = qHTS RealTime-Glo MT Cell Viability Assay in HepG2 cells - 8 hour (AID 1224873); also: nearly all actives have a fitted effect of over 55% in size
How it was run: as §1

[5] = A CellTox Green Cytotoxicity Assay to monitor cytotoxicity in HEK293 cells - 24 hour (AID 1224875); also: series mostly up to about 77 µM; nearly all actives have a fitted effect of over 45% in size
How it was run: as §2

[6] = A CellTox Green Cytotoxicity Assay to monitor cytotoxicity in HepG2 cells - 16 hour (AID 1224876); also: nearly all actives have a fitted effect of over 45% in size
How it was run: (§4)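 Read-out is fluorescence of a cyanine dye excluded from live cells that stains DNA of dead HepG2 cells, with signal proportional to cytotoxicity. Plates were read at 0, 8, 16, 24, 32 and 40 h after compound addition.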

[7] = qHTS RealTime-Glo MT Cell Viability Assay in HepG2 cells - 32 hour (AID 1224877); also: nearly all actives have a fitted effect of over 55% in size
How it was run: (§5)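 Luminescence read-out: viable HepG2 cells reduce a prosubstrate to a NanoLuc substrate, giving a signal proportional to live cell number. Reads taken at 0, 8, 16, 24, 32 and 40 h of compound exposure at 37 C.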

[8] = A CellTox Green Cytotoxicity Assay to monitor cytotoxicity in HepG2 cells - 24 hour (AID 1224878); also: nearly all actives have a fitted effect of over 45% in size
How it was run: as §4

[9] = A CellTox Green Cytotoxicity Assay to monitor cytotoxicity in HepG2 cells - 40 hour (AID 1224879); also: nearly all actives have a fitted effect of over 40% in size
How it was run: as §4

[10] = qHTS RealTime-Glo MT Cell Viability Assay in HEK293 cells - 0 hour (AID 1224880)
How it was run: (§6)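 Cells were seeded together with NanoLuc luciferase and a prosubstrate that viable cells reduce to a luciferase substrate. After a 5 h incubation at 37 C/5% CO2, compounds were added and luminescence was measured repeatedly during 40 h of treatment.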

[11] = A CellTox Green Cytotoxicity Assay to monitor cytotoxicity in HEK293 cells - 32 hour (AID 1224881); also: nearly all actives have a fitted effect of over 40% in size
How it was run: as §2

[12] = A CellTox Green Cytotoxicity Assay to monitor cytotoxicity in HepG2 cells - 0 hour (AID 1224882); also: nearly all actives have a fitted effect of over 35% in size
How it was run: as §4

[13] = A CellTox Green Cytotoxicity Assay to monitor cytotoxicity in HepG2 cells - 32 hour (AID 1224883); also: nearly all actives have a fitted effect of over 50% in size
How it was run: as §4

[14] = A CellTox Green Cytotoxicity Assay to monitor cytotoxicity in HEK293 cells - 8 hour (AID 1224884); also: nearly all actives have a fitted effect of over 35% in size
How it was run: as §2

[15] = qHTS RealTime-Glo MT Cell Viability Assay in HEK293 cells - 24 hour (AID 1224886); also: top concentration of the series differs between compounds; nearly all actives have a fitted effect of over 50% in size
How it was run: as §3

[16] = qHTS RealTime-Glo MT Cell Viability Assay in HEK293 cells - 8 hour (AID 1224887)
How it was run: as §6

[17] = qHTS RealTime-Glo MT Cell Viability Assay in HepG2 cells - 0 hour (AID 1224889); also: nearly all actives have a fitted effect of over 50% in size
How it was run: as §5

[18] = qHTS RealTime-Glo MT Cell Viability Assay in HEK293 cells - 40 hour (AID 1224874); conditions: RealTime-Glo luminescence; max response: active compounds read low; also: nearly all actives have a fitted effect of over 50% in size
How it was run: as §6

[19] = qHTS RealTime-Glo MT Cell Viability Assay in HepG2 cells - 16 hour (AID 1224885); also: nearly all actives have a fitted effect of over 50% in size
How it was run: as §5

[20] = A CellTox Green Cytotoxicity Assay to monitor cytotoxicity in HEK293 cells - 16 hour (AID 1224888); also: nearly all actives have a fitted effect of over 35% in size
How it was run: as §2
% is scaled to controls: 0 for no effect and ±100 for the full control effect.

CC(CCl)OC(C)CCl (stereo not drawn)
inactive: Potency [1] | Potency [2] | Potency [3] | outcome [4] | Potency [5] | Potency [6] | Potency [7] | Potency [8] | Potency [9] | Potency [10] | Potency [11] | Potency [12] | Potency [13] | Potency [14] | Potency [15] | Potency [16] | Potency [17]

O=C(Nc1ccccc1)c1cc([N+](=O)[O-])ccc1Cl
inactive: Potency [1] | Potency [2] | Potency [3] | outcome [4] | max response [18] -23.2% | Potency [5] | Potency [6] | Potency [7] | Potency [8] | Potency [11] | Potency [12] | Potency [13] | Potency [14] | outcome [19] | Potency [15] | Potency [16] | Potency [20] | Potency [17]

CC1(C)CC(=O)CC(C)(C)N1
inactive: Potency [1] | Potency [2] | Potency [3] | outcome [4] | max response [18] 0.817% | Potency [5] | Potency [6] | Potency [7] | Potency [8] | Potency [9] | Potency [11] | Potency [13] | Potency [14] | Potency [15] | Potency [16] | Potency [20] | Potency [17]

CC/C=C\CCO
inactive: Potency [1] | Potency [2] | Potency [3] | outcome [4] | Potency [5] | Potency [6] | Potency [7] | Potency [8] | Potency [9] | Potency [10] | Potency [11] | Potency [13] | Potency [14] | outcome [19] | Potency [15] | Potency [16] | Potency [20] | Potency [17]

CCOC(=O)CC(O)(CC(=O)OCC)C(=O)OCC
inactive: Potency [1] | Potency [2] | Potency [3] | outcome [4] | Potency [5] | Potency [6] | Potency [7] | Potency [8] | Potency [9] | Potency [10] | Potency [11] | Potency [12] | Potency [13] | outcome [19] | Potency [16] | Potency [20] | Potency [17]

O=C(OC1C[C@H]2CC[C@@H](C1)[N+]21CCCC1)C(O)(c1ccccc1)c1ccccc1 (stereo partly drawn)
inactive: Potency [1] | Potency [2] | Potency [3] | outcome [4] | max response [18] 0.515% | Potency [5] | Potency [6] | Potency [7] | Potency [8] | Potency [10] | Potency [11] | Potency [12] | Potency [13] | Potency [14] | outcome [19] | Potency [15] | Potency [16] | Potency [17]

Nc1ccccc1Nc1ccccc1
inactive: Potency [1] | Potency [2] | Potency [3] | outcome [4] | Potency [5] | Potency [6] | Potency [7] | Potency [8] | Potency [9] | Potency [10] | Potency [11] | Potency [12] | Potency [13] | Potency [14] | outcome [19] | Potency [15] | Potency [20] | Potency [17]

From PubChem BioAssay (Tox21)
